For 173 sequences, binding signal results are on record in article PMC4242493, “Sequence specificity incompletely defines the genome-wide occupancy of Myc”.

In all, about 33,000 sequences were measured (“normalized occupancy”: median about 0.075, highest 2% from about 0.095 on). This excerpt belongs to a sample that is enriched for the highest values.

Sequence of MaxL homodimer (P61244 whole entry): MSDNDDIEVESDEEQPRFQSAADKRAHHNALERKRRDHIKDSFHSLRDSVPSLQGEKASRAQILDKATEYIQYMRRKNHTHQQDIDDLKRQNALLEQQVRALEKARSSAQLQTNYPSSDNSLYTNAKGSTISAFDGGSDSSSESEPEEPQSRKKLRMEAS

The assay concerns the target MaxL homodimer (Homo sapiens, UniProt P61244 1-160). In words: universal protein-binding microarray (PBM); PBS-based mixture, 10 nM His-tagged protein dimer, 2% milk, 200 ng/uL BSA, 50 ng/uL salmon testes DNA, 0.02% TX-100; detection with Alexa 488 anti-His antibody;; high values mean tight binding. The conditions noted are these: protein: recombinant; tags: C-terminal His-tag (pET21a); chain copies: 2; dsDNA, one strand shown. In a few lines:
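Binding occupancy is a fluorescence intensity normalised to the intensity of the highest-ranked sequence word. Those intensities came from 8-mers on Agilent 4 x 44 K 'all 10-mer' universal arrays incubated with 10 nM His-tagged protein dimer. Bound protein was detected with 10 ng/μL fluorophore-conjugated anti-His antibody before scanning on a GenePix 4400A.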
As to CAAGTGTC, the binding signal was found to be 0.0772 normalized occupancy.
With AGTGTGTG, the binding signal turned out to be 0.0828 normalized occupancy.
Take AAAGCGTG: the binding signal is 0.11 normalized occupancy.
Take CCCCTAAC: the binding signal came to 0.0774 normalized occupancy.
Regarding CATGCACA, the binding signal is 0.0961 normalized occupancy.
The result for ACCGTAAC reads 0.0752 normalized occupancy; that for ACAGGTGC, 0.0832 normalized occupancy; that for CAACCGTA, 0.0753 normalized occupancy.
As for CATTATTA, the binding signal is 0.0832 normalized occupancy.
As to CAATCACC, the binding signal was found to be 0.0797 normalized occupancy.
Consider ACGTGGGC, for which the binding signal came to 0.1 normalized occupancy.
The result for GACGTTAC reads 0.0746 normalized occupancy; that for AAACTCAT, 0.0797 normalized occupancy; that for ATTCACCG, 0.0732 normalized occupancy.
On to CCACGAGG, for which the binding signal worked out at 0.182 normalized occupancy.
Turning to GGAATAAA, the binding signal came to 0.0741 normalized occupancy.
The result for AAAATTGA reads 0.0757 normalized occupancy; that for ATAGGGAT, 0.0812 normalized occupancy; that for CATGCAGG, 0.097 normalized occupancy.
Regarding GAGTGGCC, the binding signal stood at 0.073 normalized occupancy.
The result for AAAAATGG reads 0.078 normalized occupancy; that for AACAGCAC, 0.0765 normalized occupancy; that for ACACATGT, 0.127 normalized occupancy.
As for AGACCTTA, the binding signal is 0.0772 normalized occupancy.
As for AAGCACGG, the binding signal is 0.0779 normalized occupancy.
Regarding CTACAGAG, the binding signal was 0.0735 normalized occupancy.
In the case of AGTCACGA, the binding signal stood at 0.0912 normalized occupancy.
Turning to CAGCATGG, the binding signal is 0.13 normalized occupancy.
Regarding ACATGAGG, the binding signal worked out at 0.108 normalized occupancy.
For GAGGAGAA, the binding signal turned out to be 0.0783 normalized occupancy.
In the case of CACATGCC, the binding signal was determined as 0.134 normalized occupancy.
As for AAATGTGG, the binding signal is 0.088 normalized occupancy.
In the case of AATCTAAC, the binding signal was determined as 0.0749 normalized occupancy.
The result for AAATGTAA reads 0.0834 normalized occupancy; that for ACAACGTG, 0.149 normalized occupancy; that for CAGCATCC, 0.0746 normalized occupancy.
As to CCGCACGC, the binding signal came out at 0.0999 normalized occupancy.
The result for GGATTTGA reads 0.0761 normalized occupancy.
With ACCTCGTG, the binding signal stood at 0.156 normalized occupancy.
With ACTTAAAT, the binding signal turned out to be 0.0746 normalized occupancy.
As to GGCTATCA, the binding signal was determined as 0.0738 normalized occupancy.
The result for GCGATTCC reads 0.0814 normalized occupancy.
The result for AAGAAGGC reads 0.0751 normalized occupancy; that for AATGGGGA, 0.0809 normalized occupancy.
Turning to GGTGCGGA, the binding signal was determined as 0.0762 normalized occupancy.
As to AACCCCTC, the binding signal was 0.0767 normalized occupancy.
The figure for CACACGAC is 0.0877 normalized occupancy; for GGGTTCTA it is 0.0754 normalized occupancy.
CGCGCGCC: the binding signal came out at 0.0783 normalized occupancy.
Turning to CACGTAGG, the binding signal is 0.0797 normalized occupancy.
Regarding GAGCACAA, the binding signal was 0.0775 normalized occupancy.
Regarding AACGATGA, the binding signal stood at 0.0771 normalized occupancy.
Turning to TCACGTCA, the binding signal was 0.0819 normalized occupancy.
As for AAAAAGCA, the binding signal was determined as 0.078 normalized occupancy.
Consider ATGTGGTG, for which the binding signal stood at 0.0894 normalized occupancy.
Regarding CATGCGCG, the binding signal is 0.11 normalized occupancy.
The result for ATTATGTA reads 0.0828 normalized occupancy.
Turning to CACAACCA, the binding signal was determined as 0.0825 normalized occupancy.
As for AGACCCTC, the binding signal worked out at 0.0752 normalized occupancy.
Consider CATCACGC, for which the binding signal turned out to be 0.0961 normalized occupancy.
On to CCTAGATA, for which the binding signal worked out at 0.0756 normalized occupancy.
For the sequence CAGTAGAA, the binding signal was 0.0771 normalized occupancy.
Turning to AAATGCGG, the binding signal stood at 0.0791 normalized occupancy.
As to CGTATGAC, the binding signal is 0.0817 normalized occupancy.
Regarding CCAGGTCG, the binding signal stood at 0.0731 normalized occupancy.
Turning to CAGATAAA, the binding signal was 0.078 normalized occupancy.
The figure for ACCACCTC is 0.0834 normalized occupancy; for AGCTATAA it is 0.0785 normalized occupancy; for ACTCCAGT it is 0.0743 normalized occupancy.
Regarding GCCACCCC, the binding signal worked out at 0.0827 normalized occupancy.
As for GCCATGCA, the binding signal was 0.0904 normalized occupancy.
With CCAACCCA, the binding signal was determined as 0.0759 normalized occupancy.
Take CTACTAGA: the binding signal worked out at 0.0787 normalized occupancy.
For ACGGTAGA, the binding signal worked out at 0.0739 normalized occupancy.
The figure for CATGCATC is 0.0997 normalized occupancy; for GACACCCA it is 0.0749 normalized occupancy.
Consider ACTAGTCA, for which the binding signal is 0.0755 normalized occupancy.
CAACGTAA: the binding signal was found to be 0.0776 normalized occupancy.
As to ACCGCATC, the binding signal was determined as 0.0749 normalized occupancy.
Turning to CCGTGGTC, the binding signal came out at 0.074 normalized occupancy.
Consider ACCACGGT, for which the binding signal is 0.0803 normalized occupancy.
The result for ACAACATA reads 0.0833 normalized occupancy; that for CATTAAGA, 0.0765 normalized occupancy.
The result for AGTTGGTC reads 0.0747 normalized occupancy; that for CTGCCTAA, 0.075 normalized occupancy; that for CCTCGCCG, 0.0725 normalized occupancy.
For CCGATGAC, the binding signal was determined as 0.0747 normalized occupancy.
The result for ACTTGACG reads 0.0741 normalized occupancy.
For the sequence CTATGCTC, the binding signal was determined as 0.0822 normalized occupancy.
On to ATGGCATA, for which the binding signal was found to be 0.085 normalized occupancy.
For ACATCGTA, the binding signal was 0.0832 normalized occupancy.
Take ACATGAAG: the binding signal was determined as 0.0842 normalized occupancy.
The figure for ACCTTTAA is 0.0744 normalized occupancy; for AGAGATAA it is 0.0771 normalized occupancy.
Turning to GCGTGACA, the binding signal is 0.103 normalized occupancy.
Regarding CCATGTTA, the binding signal is 0.0847 normalized occupancy.
In the case of AGTTTTTG, the binding signal came out at 0.0729 normalized occupancy.
In the case of AACACAGC, the binding signal amounted to 0.0787 normalized occupancy.
Consider CCACGTGG, for which the binding signal was determined as 0.971 normalized occupancy.
As for ACATATGT, the binding signal turned out to be 0.0906 normalized occupancy.
Consider CACGTGGA, for which the binding signal came to 0.768 normalized occupancy.
With CGCACGAG, the binding signal was found to be 0.107 normalized occupancy.
TATTACAA: the binding signal was determined as 0.0802 normalized occupancy.
The result for AACCACGC reads 0.0983 normalized occupancy; that for ACACAGAG, 0.0759 normalized occupancy; that for ATCGTGCC, 0.08 normalized occupancy.
With GTTTACCA, the binding signal came out at 0.0757 normalized occupancy.
As for AACGTGAT, the binding signal was determined as 0.11 normalized occupancy.
Turning to CACCCACC, the binding signal was found to be 0.0828 normalized occupancy.
As to GACGCGTC, the binding signal is 0.0757 normalized occupancy.
GCAGGTAA: the binding signal stood at 0.0753 normalized occupancy.
AAGGCATA: the binding signal came to 0.0742 normalized occupancy.
The result for ACGCGAAG reads 0.0765 normalized occupancy; that for GAGGCCCC, 0.0733 normalized occupancy.
The figure for CCACGTCG is 0.086 normalized occupancy; for CCCACGCG it is 0.148 normalized occupancy.
Take TGATGGCA: the binding signal was found to be 0.08 normalized occupancy.
For the sequence AACGTGGC, the binding signal stood at 0.107 normalized occupancy.
As to ACTAACAT, the binding signal was 0.0807 normalized occupancy.
Regarding AGGTGGCA, the binding signal stood at 0.082 normalized occupancy.
For CCACGTTC, the binding signal was found to be 0.0913 normalized occupancy.
CACGCATC: the binding signal was found to be 0.0962 normalized occupancy.
For GTGTTAAA, the binding signal came to 0.0743 normalized occupancy.
For CAATGCGG, the binding signal turned out to be 0.0873 normalized occupancy.
Take CTGTAATA: the binding signal was determined as 0.0777 normalized occupancy.
ACGTGGAG: the binding signal was found to be 0.0976 normalized occupancy.
CGCATGGC: the binding signal came to 0.127 normalized occupancy.
Take CCATTCAA: the binding signal stood at 0.0785 normalized occupancy.
Consider CTACGTGC, for which the binding signal is 0.0865 normalized occupancy.
CCGTGCAA: the binding signal was 0.078 normalized occupancy.
As to GGCCCACA, the binding signal worked out at 0.0789 normalized occupancy.
Take GATCCGCA: the binding signal was 0.0769 normalized occupancy.
On to ACCTTATG, for which the binding signal worked out at 0.0812 normalized occupancy.
Turning to ACCGATAC, the binding signal was 0.075 normalized occupancy.
CCCATGGA: the binding signal was found to be 0.0846 normalized occupancy.
The figure for CACGAGGG is 0.134 normalized occupancy; for AAGTGTTC it is 0.0784 normalized occupancy.
For the sequence ACTCTGAA, the binding signal is 0.0737 normalized occupancy.
For the sequence GATGGCCA, the binding signal stood at 0.0755 normalized occupancy.
Take ACGTGTCG: the binding signal amounted to 0.106 normalized occupancy.
Regarding TAGCATCA, the binding signal came out at 0.0821 normalized occupancy.
AGAACGTA: the binding signal was found to be 0.0742 normalized occupancy.
Consider AACACGTT, for which the binding signal came to 0.128 normalized occupancy.
As for TACGCTGA, the binding signal was found to be 0.0736 normalized occupancy.
For the sequence AAACATGT, the binding signal is 0.0983 normalized occupancy.
Take CGTAATTC: the binding signal is 0.0757 normalized occupancy.
TACCTAGA: the binding signal turned out to be 0.073 normalized occupancy.
CCACGCGA: the binding signal came out at 0.131 normalized occupancy.
On to AAAGAGCA, for which the binding signal came out at 0.0761 normalized occupancy.
Consider GGTACCCA, for which the binding signal was 0.0727 normalized occupancy.
For GTTTAGAA, the binding signal was 0.0757 normalized occupancy.
With GTTTCTTA, the binding signal stood at 0.0733 normalized occupancy.
Regarding GGTAACGA, the binding signal was determined as 0.0778 normalized occupancy.
As for AACGTGTA, the binding signal was found to be 0.11 normalized occupancy.
Turning to ATAAAAGG, the binding signal is 0.0778 normalized occupancy.
Regarding ATCTCGTA, the binding signal stood at 0.0765 normalized occupancy.
Regarding AGCATTCC, the binding signal is 0.0752 normalized occupancy.
Consider GCACGCTA, for which the binding signal came to 0.101 normalized occupancy.
As to AAAAGCTA, the binding signal was 0.0755 normalized occupancy.
As to ACCTCAAA, the binding signal was determined as 0.0749 normalized occupancy.
The figure for CGGGGGCA is 0.0747 normalized occupancy.
As to CTATGGCA, the binding signal was 0.0779 normalized occupancy.
The result for ACGAGGCT reads 0.0805 normalized occupancy; that for AAGTGCAG, 0.0763 normalized occupancy.
Take CATCATGG: the binding signal was found to be 0.0895 normalized occupancy.
As to ACTAGTTA, the binding signal came to 0.0749 normalized occupancy.
Regarding AACGCTGC, the binding signal stood at 0.0786 normalized occupancy.
Consider AAACGTTG, for which the binding signal was 0.0765 normalized occupancy.
Take AATGCCCC: the binding signal stood at 0.0836 normalized occupancy.
For AATCACCT, the binding signal amounted to 0.0853 normalized occupancy.
On to AGTCAGGC, for which the binding signal is 0.0722 normalized occupancy.
Consider AGCACACA, for which the binding signal came out at 0.0906 normalized occupancy.
The result for AATATGGC reads 0.0866 normalized occupancy.
